# Hits are enriched below; roughly 3.6% of the tested compounds scored in any of these assays.
# Epigenetic reg: epigenetic control regulation, reporter derepression | murine LDR cells, GFP reporter derepression, 30 h | Potency, µM (doses to about 53.9 µM), without a hit: at the top dose GFP activation, hits mostly activators | AID 1865 | 280,000 tested, 0.2% active; also: % of control where 0% means no effect; nearly all actives have a fitted effect of over 60% in size
#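 Murine LDR cells carrying a silenced, genomically integrated CMV-driven GFP reporter were exposed to compound for 30 hours at 37 C. After PBS washes, GFP-positive cells (20–120 um objects) were counted by laser-scanning microplate cytometry.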
# IMPase Li cell: cell-permeable IMPase inhibitors with lithium potentiation; CHO-M1 cells, IP1 TR-FRET (IP-One), carbachol + lithium; Potency, µM (highest dose often 59.4 µM), for inactives: top-dose activity, negative = IMPase inhibition, actives largely listed as inhibitors; 210,000 tested, 0.35% active;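 also: IP1 builds up when IMPase is blocked and the TR-FRET signal falls; plate controls were basal vehicle for no effect and high inhibitor control for full effect; nearly all actives have a fitted effect of over 50% in size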
#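 Concentration–response in CHO-M1 cells, lithium-potentiated; 30 min at 37C. IP1 detected by competitive TR-FRET after 10 min lysis at RT. Hill-fitted AC50.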
# Sfp PPTase inh: inhibitors of Bacillus subtilis Sfp phosphopantetheinyl transferase | Potency, µM, for the others: largest response in the series, negative = inhibition, most hits filed as inhibitors | Biochemical Sfp PPTase activity, qHTS | AID 1490 | Q9F4F7 | 310,000 tested, 3.5% active;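 also: the enzyme is Sfp with the accession as filed and its product quenches rhodamine fluorescence; 0% = enzyme reaction without inhibitor and -100% = no enzyme wells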
#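 After 15 min at room temperature with compound, 15 nM Sfp received 5 uM rhodamine-CoA plus 12.5 uM BHQ-2-ybbR (50 mM Hepes pH 7.6, 10 mM MgCl2). Rate came from the fluorescence difference over 30 min, ex 525/em 598 nm.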
# GCN5L2 inh: inhibitors of human GCN5L2 histone acetyltransferase. Potency, µM (top dose mostly 58.9 µM), for the others: top-dose activity change, negative = inhibition, actives largely listed as inhibitors. GCN5L2 HAT assay, ThioGlo1 CoA-SH fluorescence. Q92830. 390,000 tested, 0.21% active; also: % is scaled to controls: 0 for no effect and ±100 for the full control effect
#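 Fluorescence readout, Ex340nm/Em540nm: ThioGlo1 (50uM final) reacts with free CoA thiol released as 20nM GCN5L2 acetylates H3(1-25) peptide (75uM) using acetyl-CoA (70uM). Compound and enzyme sat 15 min beforehand; 20 min room-temperature reaction.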
# KDM4E inh: inhibitors of human JMJD2E histone demethylase; B2RXH2; JMJD2E catalytic domain, FDH-coupled NADH fluorescence (FDH is formaldehyde dehydrogenase); Potency, µM (doses to about 57.1 µM), for inactives: at the top dose activity change, negative = inhibition, actives largely listed as inhibitors; 230,000 tested, 1.6% active; active = well fitted inhibition curve with a large enough effect, not every such curve was filed as active; inconclusive = small, poorly fitted or top-dose-only effect, or another doubt; inactive = no such curve, though single readings can be large or run the other way;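 also: 0% = wells with enzyme and -100% = buffer wells without enzyme; nearly all actives have a fitted effect of over 50% in size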
# Target sequence (B2RXH2 1-337 limits assumed): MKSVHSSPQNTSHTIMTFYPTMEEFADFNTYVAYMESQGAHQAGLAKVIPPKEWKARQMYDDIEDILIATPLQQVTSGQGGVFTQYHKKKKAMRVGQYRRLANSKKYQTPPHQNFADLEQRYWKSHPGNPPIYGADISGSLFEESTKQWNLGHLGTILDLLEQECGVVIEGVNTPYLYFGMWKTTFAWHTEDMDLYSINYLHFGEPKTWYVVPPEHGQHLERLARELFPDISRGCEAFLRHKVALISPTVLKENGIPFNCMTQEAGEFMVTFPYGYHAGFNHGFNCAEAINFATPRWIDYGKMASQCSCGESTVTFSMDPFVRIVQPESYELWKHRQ
# NPSR antagonist: antagonists of human neuropeptide S receptor cAMP signaling. 220,000 tested, 1% active. CHO-NPSR cells, cAMP TR-FRET, antagonist mode. AID 1461. Potency, µM (doses to about 38.3 µM), inactives show top-dose activity change, negative = inhibition, most hits filed as inhibitors. Q6W5P4; also: % is scaled to controls: 0 for no effect and ±100 for the full control effect; nearly all actives have a fitted effect of over 50% in size
# * hit, by the source's call; ? = inconclusive; . = no result shown; [ ] = another dose, or the depositor's remark. Unless noted, calls follow the shape of the dose curve; as a rule, active = well fitted curve in the direction sought with a large enough effect; inconclusive = small, poorly fitted or top-dose-only effect, or another doubt; inactive = no such curve, though single readings can be large; an effect the other way counts as inactive or inconclusive. Potency is read from the fitted curve at half-maximal effect.
SMILES,Epigenetic reg,IMPase Li cell,Sfp PPTase inh,GCN5L2 inh,KDM4E inh,NPSR antagonist
C=CCN(C)CCCCCCOc1ccc(C(=O)c2ccc(Br)cc2)c(F)c1,.,.,?,-21.5%,.,.
CCOC(=O)c1cccc(NC(=O)Cn2ncc3c4ccccc4n(Cc4ccccc4)c3c2=O)c1,0.8%,.,.,3.2%,.,.
Cn1cnnc1SCC(=O)c1cccc([N+](=O)[O-])c1,1.1%,0.6%,-26.9%,-4.1%,4.4%,2.9%
Cc1cccc(NC(=S)NNC(=O)c2ccco2)c1,-3.9%,-1.4%,0.1%,-3.0%,0.4%,-9.6%[46.1 µM]
COc1ccc(C(C[N+](=O)[O-])c2c(-c3ccccc3)cc3ccccn23)c(OC)c1 (stereo unspecified),?,61.3%[38.3 µM],44.7µM*,-10.2%,-6.0%,-14.7%[46.1 µM]
C[N+]12CCCCC1C(COC(=O)c1ccc3c(c1)OCO3)CCC2 (stereo unspecified),-1.1%,33.0%[38.3 µM],7.2%,-16.7%,22.4µM*,0.3%[46.1 µM]
Cc1cc(NC(=S)N(Cc2ccc(Cl)cc2)Cc2ccc(C(=O)O)cc2)ccc1Cl,-1.8%,0.5%,-5.6%,?,-2.4%,-52.3%
O=C(N/N=C/c1ccc(N2CCOCC2)s1)c1ccccc1Br,-5.1%,15.3%,35.5µM*,-7.6%,-23.1%,-28.5%
COc1ccc(CNc2ncnc3ccc(-c4c(C)noc4C)cc23)c(OC)c1,.,10.3%,-5.0%,-10.0%,.,.
COc1ccc([C@H]2[C@H](C(=O)OC(C)(C)C)N3N=Cc4ccccc4C3C23C(=O)c2ccccc2C3=O)cc1OC (stereo partly specified),2.0%,5.9%,-10.0%,-2.5%,?,7.94µM*
Oc1c(C(c2ccccc2Cl)N2CCCC2)ccc2cccnc12 (stereo unspecified),?,20.4%,1.7%,-4.1%,?,10µM*
CCOC(=O)c1c(C)n(S(=O)(=O)c2ccc(C)cc2)c2ccc(NS(=O)(=O)c3ccc(C)cc3)cc12,-1.7%,.,.,-16.8%,.,.
CCOC(=O)c1c(Nc2nc(C)c(C(=O)NC)s2)sc(C)c1C,0.0%,4.7%,39.8µM*,-1.3%,?,-10.2%[46.1 µM]
COc1cc([N+](=O)[O-])cc(/C=N/NC(=O)C(O)(c2ccccc2)c2ccccc2)c1O,.,.,0.0%,-4.9%,.,.
S=C(NCc1ccco1)N1CCN(Cc2ccco2)CC1,-2.3%,-10.4%[38.3 µM],-29.6%,-2.2%,-4.0%,-1.5%[46.1 µM]
COc1ccccc1Nc1n[nH]c(=S)s1,0.3%,13.7%,79.4µM*,6.31µM*,20µM*,-17.7%
O=C(/C=C/c1ccco1)Nc1nnc(-c2ccco2)s1,2.4%,-3.9%,6.1%,-5.9%,?,-3.9%
Nn1c(=S)[nH]nc(Cc2ccc(O)cc2)c1=O,-1.0%,-3.1%,15.8µM*,-3.5%,?,14.4%
C=CCOC(=O)C(C(=O)CC)C(NC(=O)OC)c1ccc(F)cc1 (stereo unspecified),0.0%[10.1 µM],.,-2.2%,.,.,.
Cc1cccc(C)c1NC1=C(Cl)C(=O)OC1OC(=O)c1ccccc1 (stereo unspecified),0.4%,23.0%,?,-6.9%,-9.1%,-23.1%
COC/C=C/C1=CC2=CC(=O)C(C)(O)C(=O)C2=CO1 (stereo unspecified),-1.1%,-0.6%,?,.,3.2%,.
CCOC(=O)c1c(-c2ccc(C)cc2)csc1NC(=O)CCN1CCOCC1,1.0%,9.1%,?,30.5%,31.6µM*,8.1%[46.1 µM]
Cc1ccc(N2C(=O)CC(Sc3ccccc3C(=O)O)C2=O)cc1 (stereo unspecified),-1.1%,1.2%,?,0.5%,6.1%,14.8%
COc1ccccc1Nc1ccc(Nc2ccccc2OC)nn1,0.0%,.,11.2%,1.3%,0.2%,-19.8%[46.1 µM]
O=C(CCC(=O)Nc1ccc(F)cc1)N/N=C/c1ccccc1O,-4.1%,-2.4%,19.7%,-3.8%,25.1µM*,4.7%
SMILES,Epigenetic reg,IMPase Li cell,Sfp PPTase inh,GCN5L2 inh,KDM4E inh,NPSR antagonist
COc1cccc(NC2=C(C#N)C(=O)NC(c3cccc(OC)c3O)S2)c1 (stereo unspecified),0.0%,.,25.1µM*,-3.9%,-9.0%,-1.5%
CCN(CC)C(=O)/C(C#N)=C/c1cc(O)c(O)c([N+](=O)[O-])c1,.,.,?,41.2%,.,.
O=c1[nH]c2ccc(Cl)cc2c(-c2ccccc2)c1SC(=S)N1CCCCC1,0.1%,27.8%[38.3 µM],14.1µM*,-0.6%,-4.1%,-26.4%[46.1 µM]
O=C1C=CC2=C3c4cc(O)c(O)cc4C[C@@]3(O)COC2=C1,?,15.2%,31.6µM*,.,15.8µM*,.
COc1cccc(/C=N/n2c(-c3n[nH]c4c3CCC4)n[nH]c2=S)c1O,-2.2%,18.0%,25.1µM*,-8.9%,31.6µM*,1.1%
O=C(O)c1cccc(-n2sc3ccccc3c2=O)c1,.,.,.,1.26µM*,.,.

# Compound activity as filed in PubChem BioAssay.
